# This is a sample that favours compounds with a hit; in the whole collection about 10% have one here.
# JMJD2A Tudor: inhibitors of human JMJD2A Tudor domain. O75164. AlphaScreen JMJD2A-Tudor / H3K4me3 peptide binding. Potency, µM (titrated, usually from 114 µM), for the others: top-dose activity change, negative = inhibition, hits mostly inhibitors. hit rate 4.4% among 390,000. AID 504339; further: potency means the concentration at half of the fitted maximal effect; on the % scale 0 is the no-effect control and ±100 the full control effect; nearly all actives have a fitted effect of over 50% in size
# Target sequence (O75164 whole entry, looked up, the tested form may be a part): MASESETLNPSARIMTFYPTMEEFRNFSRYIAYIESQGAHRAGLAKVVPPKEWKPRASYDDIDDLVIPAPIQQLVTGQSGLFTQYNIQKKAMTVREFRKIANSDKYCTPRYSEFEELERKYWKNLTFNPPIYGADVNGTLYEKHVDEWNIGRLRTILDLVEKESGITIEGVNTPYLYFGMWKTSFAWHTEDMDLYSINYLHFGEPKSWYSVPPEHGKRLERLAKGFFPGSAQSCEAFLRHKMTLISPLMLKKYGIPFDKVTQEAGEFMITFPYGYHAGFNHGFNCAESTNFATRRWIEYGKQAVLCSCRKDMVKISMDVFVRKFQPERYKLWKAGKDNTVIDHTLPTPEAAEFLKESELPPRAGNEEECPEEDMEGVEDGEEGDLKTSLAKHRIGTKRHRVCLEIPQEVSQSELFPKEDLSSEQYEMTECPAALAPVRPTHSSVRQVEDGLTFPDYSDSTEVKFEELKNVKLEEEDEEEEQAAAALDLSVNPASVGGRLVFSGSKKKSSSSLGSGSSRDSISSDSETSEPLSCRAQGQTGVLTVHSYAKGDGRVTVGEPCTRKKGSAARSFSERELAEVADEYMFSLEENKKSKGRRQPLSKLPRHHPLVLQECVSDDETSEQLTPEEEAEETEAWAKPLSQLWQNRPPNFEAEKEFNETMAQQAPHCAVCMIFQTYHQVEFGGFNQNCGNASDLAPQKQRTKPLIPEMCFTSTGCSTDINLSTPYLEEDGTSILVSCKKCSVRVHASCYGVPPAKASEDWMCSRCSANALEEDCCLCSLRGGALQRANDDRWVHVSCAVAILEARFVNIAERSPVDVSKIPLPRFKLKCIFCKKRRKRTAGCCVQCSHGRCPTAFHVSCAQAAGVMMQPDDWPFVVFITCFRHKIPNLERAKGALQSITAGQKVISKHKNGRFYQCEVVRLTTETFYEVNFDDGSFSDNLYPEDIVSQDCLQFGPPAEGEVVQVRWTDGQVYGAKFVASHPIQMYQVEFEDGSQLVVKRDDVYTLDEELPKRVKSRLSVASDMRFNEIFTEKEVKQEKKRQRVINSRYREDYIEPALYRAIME
# CtBP-E1A inh: CtBP/E1A binding inhibition. AlphaScreen GST-E1A/His-CtBP binding, 1536-well; stronger effect = lower value. AID 651724. hit rate 0.49% among 340,000. activity change, % (test concentration not listed); in the data active means activity change below about -65%; inconclusive means mostly about -30% to -63%; further: on the % scale 0 is the no-effect control and ±100 the full control effect
#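 In 5 uL wells, 23 nL compound meets equimolar GST-E1A and His-CtBP (5X stock 125 nM each) for 2 h, 37 °C. Beads (5X, 50 ug/mL) then 1 h, 37 °C, dark.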
# G9a inh: blocks human histone lysine methyltransferase G9a; Potency, µM (titrated, usually from 102 µM), for inactives: at the highest dose activity, negative = inhibition, most hits filed as inhibitors; hit rate 8.8% among 350,000; Q96KQ7; G9a H3K9 monomethylation, AlphaScreen, 2 h; AID 504332; further: potency means the concentration at half of the fitted maximal effect; on the % scale 0 is the no-effect control and ±100 the full control effect; nearly all actives have a fitted effect of over 75% in size
#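 Quantitative HTS format: methyltransferase activity on a biotin-tagged H3K9 peptide is measured by AlphaScreen, using a rabbit anti-monomethyl-H3K9 antibody with streptavidin donor and anti-IgG acceptor beads. Final levels are 20 nM enzyme, 500 nM peptide, 20 uM SAM; 2 h RT.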
# HP1b chromo inh: HP1-beta chromodomain-methylated histone interaction inhibition. AlphaScreen HP1-beta / biotin-H3K9me3 peptide binding. AID 540317. hit rate 0.56% among 390,000. P83916. Potency, µM (titrated, usually from 114 µM), without a hit: at the top dose activity change, negative = inhibition, usual class: inhibitors; further: potency means the concentration at half of the fitted maximal effect; nearly all actives have a fitted effect of over 70% in size
#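 AlphaScreen: HP1-beta (50 nM) preformed 30 min with biotin-H3(1-18)K9me3 peptide (50 nM) in PBS pH 7.4, 0.01% Tween-20. Compound added for 30 min at RT, then streptavidin donor/nickel chelate acceptor beads (10 ug/mL) for 30 min.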
# Six1-Eya2 blk: blocks human Six1 binding to Eya2; Q15475+O00167; AlphaScreen GST-Six1/His-Eya2 binding, biochemical; stronger effect = lower value; activity change, % (concentration not given with the values); hit rate 0.56% among 360,000; in the data active means activity change below about -65%; inconclusive means mostly about -30% to -63%; further: on the % scale 0 is the no-effect control and ±100 the full control effect
#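 Homogeneous AlphaScreen proximity assay pairing GST-Six1 with His-tagged Eya2 (added as 5X mix: 250 nM and 500 nM) in 50 mM Tris pH 8.0, 300 mM NaCl, 1 mM TCEP. Glutathione donor and nickel acceptor beads; 1 h, 37 °C, dark.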
# BAZ2B block: BAZ2B (human) inhibition. Q9UIF8. AlphaScreen BAZ2B-H3K14Ac peptide displacement. Potency, µM (titrated, usually from 114 µM), for inactives: at the top dose activity change, negative = inhibition, most hits filed as inhibitors. hit rate 4.4% among 360,000. AID 504333; further: potency means the concentration at half of the fitted maximal effect; on the % scale 0 is the no-effect control and ±100 the full control effect; nearly all actives have a fitted effect of over 60% in size
#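 Multi-concentration screen (max 110 uM) measuring displacement of acetylated histone H3 peptide from BAZ2B by AlphaScreen, using 50 nM protein, 50 nM peptide and 10 ug/mL streptavidin donor plus Ni-chelate acceptor beads.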
# Numbers without * were called inactive; ? = inconclusive; / = no result given; [ ] = dose if it differs, or a comment. Unless noted, the call rests on the fitted dose curve; in most records, active means well fitted inhibition curve with a large enough effect; inconclusive means small, poorly fitted or top-dose-only effect; inactive means no such curve, though single readings can be large or run the other way.
SMILES,JMJD2A Tudor,CtBP-E1A inh,G9a inh,HP1b chromo inh,Six1-Eya2 blk,BAZ2B block
CC(NC(=O)c1ccc(F)cc1)c1nc2ccccc2[nH]1 (stereo not drawn),-13%,/,-3%[59 µM],1%,/,1%
C#CCOCCOCCOCCNc1nc(N2CCN(C(=O)Cn3cc(CCCN=C(N)N)nn3)CC2)nc(N2CCN(C(=O)[C@H](CCCCN)n3cc(CCC(=O)O)nn3)CC2)n1,-4%,-11,-8%[2.33 µM],23%,?,-9%
Cc1ccc(CNc2nc3ccc(Cl)cc3n3nnnc23)cc1,-11%,/,-1%[59 µM],18%,/,3%
Cc1cc(C)c2sc(N(CCCN(C)C)C(=O)c3ccc(S(=O)(=O)N(C)Cc4ccccc4)cc3)nc2c1,?,-7,40µM*,?,?,?
C[C@H](CO)N1C[C@H](C)[C@@H](CN(C)C(=O)Nc2ccc3c(c2)OCO3)Oc2ccc(NC(=O)Nc3ccc(C(F)(F)F)cc3)cc2C1=O,?,-10,/,3%,-15,/
CCOc1ccc(N(C(C)C(=O)NC2CCCCCC2)S(C)(=O)=O)cc1 (stereo not drawn),-6%,-3,14µM*,-3%,3,-2%
CCOC(=O)C1CCN(C2=NC(=O)/C(=C/c3ccc(OC)c(OC)c3)S2)CC1,-21%,/,40µM*,0%,-2,-22%
CCN1Cc2cccc(C(=O)Nc3ccc(F)cc3)c2C1=O,-12%,/,20%[59 µM],37%,/,11%
CCCCC(=O)NC(c1ccco1)c1c(O)ccc2ccccc12 (stereo not drawn),-35%,-1,-25%[12.7 µM],-7%,-10,-38%
CCN(CC(=O)Nc1ccccc1C(F)(F)F)C(=O)/C=C/c1ccc(Cl)c([N+](=O)[O-])c1,-14%,-4,18µM*,20%,7,-5%
C=CCOc1cccc(C2C(C(=O)c3ccco3)=C(O)C(=O)N2Cc2ccncc2)c1 (stereo not drawn),-6%,0,?,53%,-3,-28%
CC(=O)c1cccc(OCC(=O)N(C)CC(=O)NCc2ccco2)c1,22µM*,-2,/,?,?,/
Cc1cccc(N=C2N=C(N)c3ccccc32)c1,-27%,13,31%[0.501 µM],17%,5,-9%
O=C(O)c1cccc(Sc2cc(Cl)ccc2C(=O)O)c1,89µM*,-8,-4%[0.501 µM],23%,0,56µM*
COc1ccc(-n2c(-c3ccco3)nc3c(cnn3-c3ccccc3Cl)c2=O)cc1,-25%,/,-25%[59 µM],29%,/,/
Cc1ccc(NC2=C/C(=N\S(=O)(=O)c3cccs3)c3ccccc3C2=O)c(C)c1,4.5µM*,-85*,7.9µM*,5.6µM*,-84*,3.5µM*
C=C1CCN(C(CC(C)C)C(=O)Nc2nc3ccc(Cl)cc3s2)S(=O)(=O)c2ccccc21 (stereo not drawn),-27%,/,/,21%,/,/
Nc1nc(-c2ccccc2)c(-c2ccccc2)s1,?,-3,40µM*,-31%,-4,2%[57.1 µM]
COC(=O)C1=COC(C)C2CN3CCc4c([nH]c5cc(OC)c(OC)cc45)C3CC12 (stereo not drawn),25µM*,?,-32%[12.7 µM],?,?,50µM*
O=C(Nc1ccc(F)cc1F)c1ccc2c(O)c(S(=O)(=O)c3ccc(Cl)cc3)c(=O)[nH]c2c1,-33%,/,-34%[59 µM],28%,/,?
Cc1cc(NC(=O)CSc2nnc(-c3cccc(F)c3)n2N)no1,-17%,3,-16%[2.33 µM],29%,-4,-10%
O=c1cc(CO)oc(C(Nc2ccccn2)c2ccc(C(F)(F)F)cc2)c1O (stereo not drawn),-17%,-1,1.6µM*,-17%,4,-7%
COc1ccc(C2=C(C)C(=O)N(Cc3ccc(C(=O)Nc4cc(C)ccc4C)cc3)S2(=O)=O)cc1,-3%,/,4%[59 µM],-4%,/,-14%
COc1ccccc1CNC(=O)C1CCCN(c2nn3cc(-c4ccc(F)cc4)nc3s2)C1 (stereo not drawn),-5%,/,-4%[59 µM],11%,/,-1%
Nc1ccc(Oc2ccc(Br)cc2)cc1,?,-1,-10%[59 µM],?,-17,40µM*
CC(=O)Oc1ccc2c(c1)Oc1cc(OC(C)=O)ccc1C21OC(=O)c2ccccc21,-16%[57.1 µM],-28,1%[59 µM],27%,-82*,-3%
